The nature of assay [1]: yeast TOR pathway RPL19A-GFP modulators, primary screen, cell-based, S. cerevisiae, multiplex flow cytometry (AID 1862; in the data active = percent of DMSO control GFP below about 86%;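 note: lower values mimic rapamycin by blocking the RPL19A rise seen in DMSO cells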). The settings on record: S. cerevisiae RPL19A-GFP strain, flow cytometry fluorescence, 3 h; at 10 µM; stronger effect = lower value. (In general: Flow cytometry measures light scatter and fluorescence of single cells or particles in a stream.)
Assay [2] is described as follows: modulators of MEP2-GFP levels in yeast, primary screen, S. cerevisiae, multiplex flow cytometry (AID 1867;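 active = GFP response, as percent of the DMSO control, above the screen-wide mean plus 3 SD, about 139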;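 note: median GFP channel fluorescence of barcode-gated MEP2-GFP cells measured by flow cytometry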). The settings on record: S. cerevisiae MEP2-GFP strain, 3 h, at 10 µM, stronger effect = higher value, 100% means same as DMSO wells.
A short description of assay [3]: modulators of CIT2-GFP expression in yeast, primary screen, S. cerevisiae, GFP fusion, multiplex flow cytometry (AID 1870;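 active = percent response above a set limit, the screen-wide mean plus 3 SD, cut at about 130% in these data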;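 note: barcoded CIT2-GFP strain pooled with four other GFP strains with rapamycin as positive control; median GFP fluorescence per well over plate mean of DMSO wells so 100% = DMSO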). The conditions noted are these: 3 h, at 10 µM, stronger effect = higher value.
The nature of assay [4]: modulators of LAP4-GFP expression in yeast, primary screen, S. cerevisiae, multiplex flow cytometry (AID 1873;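 active = GFP signal, as percent of the solvent control, above the screen mean plus 3 SD, about 149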). The conditions noted are these: 3 h, at 10 µM, stronger effect = higher value.
The nature of assay [5]: modulators of AGP1-GFP expression in yeast TOR pathway, primary screen, cell-based, multiplex flow cytometry, S. cerevisiae (AID 1887;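 active = GFP signal above the screen-wide mean plus 3 SD, that is over about 124.5% of the solvent control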;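 note: AGP1-GFP fusion strain of S. cerevisiae within a five-strain barcoded multiplex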). The settings on record: 3 h, at 10 µM, stronger effect = higher value.
A short description of assay [6]: inhibitors of CD8+ T cell-vesicle binding, pilot screen, LFA-1/ICAM-1 modulator project, MLPCN validation set, flow cytometry (AID 2523;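 active = response below a set limit, under 55% cells CD8-positive and vesicle-bound, and CD8 cells' 90th-percentile brightness under 279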;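 for vesicle binding response: mean PE anti-B7-1 fluorescence of CD8+ cells relative to row control; 100% = QL9-loaded vesicles with DMSO vehicle in the same plate row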). The conditions noted are these: 2C mouse CD8+ T cells, at 7 µM, stronger effect = lower value; double positive events: measured here: CD8+/vesicle+ event percentage.
Assay [7] addresses Integrin beta-1 (Homo sapiens) + Integrin alpha-4 (Homo sapiens) (UniProt P13612+P05556). The experiment in a line: inhibition of HUTS-21 binding to VLA-4, pilot screen, VLA-4 allosteric modulator project, U937 cells, HUTS-21 mAb, flow cytometry, validation set (AID 2674;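 active = inhibition above 50%, about 3 SD of the validation set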;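 note: antibody binding induced by the VLA-4 ligand LDV present at three times its Kd; 0% = LDV ligand with antibody and no compound and 100% = antibody without LDV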). The conditions noted are these: HUTS-21 LIBS mAb binding, at 6.7 µM, stronger effect = higher value, binding induced by LDV ligand.

Assay [8] in a line: superoxide lowering in aged yeast cells, pilot screen, validation compound set (AID 2706;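 active = superoxide response below 65% of plate, a cut near 3 SD across the whole screen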;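 note: yeast exposed to compound for one week at 30 degrees C before staining; 100% = mean of all compound wells on the same plate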). The conditions noted are these: S. cerevisiae aging, superoxide DHE fluorescence; at 10 µM; stronger effect = lower value.
The target of assay [9] is Beta-adrenergic receptor kinase 1 (Homo sapiens) (UniProt P25098). The experiment in a line: GRK2 binders displacing RNA aptamer, biochemical, validation, human GRK2, bead flow cytometry (AID 488806;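 active = aptamer binding inhibition above 30%, about 3 SD of noise from non-fluorescent compounds; inactive = inhibition at or below 30%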). The settings on record: bead-bound GRK2, FAM-aptamer displacement, at 10 µM, stronger effect = higher value.
Assay [10] deals with Beta-2 adrenergic receptor (Homo sapiens) (UniProt P07550). The experiment in a line: beta2AR agonists driving receptor internalization, pilot screen, cell-based, FAP fluorogen, flow cytometry, validation set (AID 504459;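 active = percent response above 42, roughly 3 SD of non-fluorescent test compounds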;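 note: agonist-driven loss of surface beta2AR via internalization measured by FAP dye flow cytometry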). The conditions noted are these: Am2.2-beta2AR cells, FAP surface receptor flow cytometry; at 10 µM; stronger effect = higher value.
Assay [11] has as its target AP-2 complex subunit beta (Homo sapiens) (UniProt P63010). Nature of the assay: inhibitors of arrestin peptide binding to AP2, pilot screen, biochemical, validation set, GST-AP2 beads, flow cytometry (AID 504541;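 active = inhibition above 54%, about 3 SD of non-fluorescent compounds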;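 note: AP2 carries R879A mutation and is captured from E. coli lysate; bead-bound FITC arrestin peptide fluorescence measuring arrestin peptide binding to AP2; 0% = DMSO wells and 100% = excess unlabeled arrestin peptide control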). The settings on record: FITC arrestin peptide, at 10 µM, stronger effect = higher value, AP2 beta2 appendage fragment, R879A mutant.
Assay [12] in a line: yeast V-ATPase proton transport modulators, S. cerevisiae, pHLuorin, HTS validation (AID 504600; in the data active = response above about 15%;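 note: plate controls were DMSO for no effect and reference compound for full effect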). The conditions noted are these: S. cerevisiae pHLuorin cytosolic pH, at 10 µM, stronger effect = higher value.
Assay [13] deals with anti-desmoglein-3 scFv antibody binding to human DSG3. Nature of the assay: inhibitors of anti-DSG3 scFv binding to DSG3, pilot screen, biochemical, validation compound set, bead-based, flow cytometry (AID 588368;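 active = binding below the plate cutoff, the plate median minus 3 SD, with a reading above zero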;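 note: signal is the median channel fluorescence of bead-bound GFP antibody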). The settings on record: Protein G beads, DSG3-Fc, scFv-GFP binding, at 10 µM, stronger effect = lower value.
A short description of assay [14]: inhibitors of fungal efflux pumps CDR1, CDR2, MDR1, pilot screen, validation compound set, multiplex, phenotypic (AID 588506;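 active = efflux inhibition above 0.42, the validation set average plus 4 SD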;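 note: Nile Red retained in cells so higher fluorescence means more efflux inhibition; 0 = negative control wells and 1 = enniatin B 25 µM full block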). The conditions noted are these: S. cerevisiae pump-expressing triplex, Nile Red efflux flow cytometry; at 10 µM; stronger effect = higher value; the pumps come from Candida albicans.
For assay [15], the target named is ATP-binding cassette sub-family B member 6 (Homo sapiens) (UniProt Q9NP58). The experiment in a line: ABCB6 transporter inhibitors, pilot screen, K562-ABCB6 cells, flow cytometry, validation set (AID 588550).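 Note: 0% = DMSO wells and 100% = benzethonium chloride 70 µM positive control.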 The settings on record: K562-ABCB6 porphyrin accumulation, 1 h, at 10 µM, stronger effect = higher value.
A short description of assay [16]: promoters of myeloid differentiation in arrested cells, primary screen, cell-based, GFP/MAC1 double positive, flow cytometry, validation set (AID 588685;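 active = differentiation response of at least 50%, scaled between solvent and reference control, from cells with both markers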;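 note: compound exposure lasts four days before antibody staining and flow analysis; 0% = DMSO wells and 100% = 5 µM fulvestrant positive control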). The conditions noted are these: ER-HoxA9 marrow cells, stronger effect = higher value, normalized: vehicle 0, fulvestrant 100.

Results on four molecules are retold here after PubChem BioAssay.

Inconclusive results are not listed. Calls of active or inactive are those of the source.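 Rule for the calls, unless noted: active = inhibition above the screen-wide mean plus 3 SD, about 51%; inactive = the rest.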

For orientation: inhibition means the change of the read-out against control, counted positive when it falls.

Beta-2 adrenergic receptor (Homo sapiens), sequence (P07550 whole entry, looked up): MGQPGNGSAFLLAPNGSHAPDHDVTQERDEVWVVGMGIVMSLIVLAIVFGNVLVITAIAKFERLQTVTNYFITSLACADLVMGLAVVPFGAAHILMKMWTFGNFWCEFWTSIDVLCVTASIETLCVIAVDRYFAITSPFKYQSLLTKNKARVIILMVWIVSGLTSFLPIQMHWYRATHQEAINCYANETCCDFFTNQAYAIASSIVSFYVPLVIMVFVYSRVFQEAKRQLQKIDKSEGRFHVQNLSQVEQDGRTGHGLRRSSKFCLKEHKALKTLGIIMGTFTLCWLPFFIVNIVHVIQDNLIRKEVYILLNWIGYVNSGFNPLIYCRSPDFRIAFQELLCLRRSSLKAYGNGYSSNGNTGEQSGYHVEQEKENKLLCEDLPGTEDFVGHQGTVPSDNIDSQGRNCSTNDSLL
Beta-adrenergic receptor kinase 1 (Homo sapiens), sequence (P25098 whole entry, looked up): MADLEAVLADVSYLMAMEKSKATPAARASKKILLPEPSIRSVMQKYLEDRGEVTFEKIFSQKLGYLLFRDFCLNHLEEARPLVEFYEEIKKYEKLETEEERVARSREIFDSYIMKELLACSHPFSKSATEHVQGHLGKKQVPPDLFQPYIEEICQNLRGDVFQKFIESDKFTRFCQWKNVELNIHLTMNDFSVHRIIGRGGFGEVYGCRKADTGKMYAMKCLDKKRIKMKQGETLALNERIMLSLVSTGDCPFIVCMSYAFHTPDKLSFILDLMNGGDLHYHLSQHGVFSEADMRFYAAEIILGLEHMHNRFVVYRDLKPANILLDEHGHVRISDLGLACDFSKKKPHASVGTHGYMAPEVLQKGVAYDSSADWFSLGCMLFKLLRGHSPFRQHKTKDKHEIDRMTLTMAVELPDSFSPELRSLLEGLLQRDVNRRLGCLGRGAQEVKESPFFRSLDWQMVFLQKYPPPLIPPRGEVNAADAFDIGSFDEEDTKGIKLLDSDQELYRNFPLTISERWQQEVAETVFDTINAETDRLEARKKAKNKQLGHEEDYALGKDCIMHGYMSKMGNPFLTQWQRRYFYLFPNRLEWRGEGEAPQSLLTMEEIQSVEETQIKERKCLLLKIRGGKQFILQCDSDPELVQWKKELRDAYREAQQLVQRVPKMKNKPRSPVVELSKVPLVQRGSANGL
ATP-binding cassette sub-family B member 6 (Homo sapiens), sequence (Q9NP58 whole entry, looked up): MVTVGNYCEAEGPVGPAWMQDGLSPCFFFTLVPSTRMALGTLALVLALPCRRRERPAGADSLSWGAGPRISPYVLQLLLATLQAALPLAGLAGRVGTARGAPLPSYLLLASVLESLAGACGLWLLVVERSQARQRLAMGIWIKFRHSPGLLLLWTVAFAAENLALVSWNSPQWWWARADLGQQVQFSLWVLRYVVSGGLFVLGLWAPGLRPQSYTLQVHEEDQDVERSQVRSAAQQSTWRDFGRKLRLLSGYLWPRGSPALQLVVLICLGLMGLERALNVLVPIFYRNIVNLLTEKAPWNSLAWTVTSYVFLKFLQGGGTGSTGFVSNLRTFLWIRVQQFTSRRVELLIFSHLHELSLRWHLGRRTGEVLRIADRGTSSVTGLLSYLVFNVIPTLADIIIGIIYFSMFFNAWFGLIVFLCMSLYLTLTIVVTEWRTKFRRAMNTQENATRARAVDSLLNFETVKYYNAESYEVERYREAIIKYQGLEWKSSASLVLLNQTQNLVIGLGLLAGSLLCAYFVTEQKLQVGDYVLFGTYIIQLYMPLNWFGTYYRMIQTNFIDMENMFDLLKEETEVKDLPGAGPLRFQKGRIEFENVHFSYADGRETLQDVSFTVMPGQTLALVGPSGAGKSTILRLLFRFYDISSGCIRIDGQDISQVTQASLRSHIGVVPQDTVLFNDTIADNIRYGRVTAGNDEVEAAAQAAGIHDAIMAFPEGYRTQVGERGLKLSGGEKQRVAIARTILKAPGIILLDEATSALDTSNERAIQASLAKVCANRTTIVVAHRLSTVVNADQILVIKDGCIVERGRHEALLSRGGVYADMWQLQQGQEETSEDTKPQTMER
Integrin beta-1 (Homo sapiens) + Integrin alpha-4 (Homo sapiens), sequence (P05556 whole entry, looked up): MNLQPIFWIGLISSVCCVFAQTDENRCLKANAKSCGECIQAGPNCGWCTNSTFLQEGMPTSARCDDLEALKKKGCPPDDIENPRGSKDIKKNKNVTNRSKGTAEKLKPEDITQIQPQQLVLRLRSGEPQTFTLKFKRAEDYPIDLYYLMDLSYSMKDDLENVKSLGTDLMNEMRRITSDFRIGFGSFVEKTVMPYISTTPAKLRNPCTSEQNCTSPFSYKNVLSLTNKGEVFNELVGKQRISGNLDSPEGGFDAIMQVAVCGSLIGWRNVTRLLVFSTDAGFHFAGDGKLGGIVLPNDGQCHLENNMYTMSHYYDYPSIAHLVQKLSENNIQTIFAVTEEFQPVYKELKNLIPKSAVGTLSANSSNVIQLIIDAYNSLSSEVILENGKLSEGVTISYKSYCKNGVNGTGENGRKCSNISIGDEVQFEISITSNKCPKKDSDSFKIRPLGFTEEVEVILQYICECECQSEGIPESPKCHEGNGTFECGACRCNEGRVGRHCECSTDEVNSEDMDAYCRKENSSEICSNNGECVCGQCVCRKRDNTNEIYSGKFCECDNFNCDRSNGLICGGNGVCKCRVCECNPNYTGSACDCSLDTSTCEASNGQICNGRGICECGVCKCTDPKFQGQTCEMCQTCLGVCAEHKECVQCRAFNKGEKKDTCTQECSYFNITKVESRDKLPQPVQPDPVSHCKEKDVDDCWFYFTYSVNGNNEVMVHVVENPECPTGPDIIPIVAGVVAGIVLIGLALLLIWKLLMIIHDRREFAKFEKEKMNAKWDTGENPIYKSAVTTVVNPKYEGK
Integrin beta-1 (Homo sapiens) + Integrin alpha-4 (Homo sapiens), sequence (P13612 whole entry, looked up): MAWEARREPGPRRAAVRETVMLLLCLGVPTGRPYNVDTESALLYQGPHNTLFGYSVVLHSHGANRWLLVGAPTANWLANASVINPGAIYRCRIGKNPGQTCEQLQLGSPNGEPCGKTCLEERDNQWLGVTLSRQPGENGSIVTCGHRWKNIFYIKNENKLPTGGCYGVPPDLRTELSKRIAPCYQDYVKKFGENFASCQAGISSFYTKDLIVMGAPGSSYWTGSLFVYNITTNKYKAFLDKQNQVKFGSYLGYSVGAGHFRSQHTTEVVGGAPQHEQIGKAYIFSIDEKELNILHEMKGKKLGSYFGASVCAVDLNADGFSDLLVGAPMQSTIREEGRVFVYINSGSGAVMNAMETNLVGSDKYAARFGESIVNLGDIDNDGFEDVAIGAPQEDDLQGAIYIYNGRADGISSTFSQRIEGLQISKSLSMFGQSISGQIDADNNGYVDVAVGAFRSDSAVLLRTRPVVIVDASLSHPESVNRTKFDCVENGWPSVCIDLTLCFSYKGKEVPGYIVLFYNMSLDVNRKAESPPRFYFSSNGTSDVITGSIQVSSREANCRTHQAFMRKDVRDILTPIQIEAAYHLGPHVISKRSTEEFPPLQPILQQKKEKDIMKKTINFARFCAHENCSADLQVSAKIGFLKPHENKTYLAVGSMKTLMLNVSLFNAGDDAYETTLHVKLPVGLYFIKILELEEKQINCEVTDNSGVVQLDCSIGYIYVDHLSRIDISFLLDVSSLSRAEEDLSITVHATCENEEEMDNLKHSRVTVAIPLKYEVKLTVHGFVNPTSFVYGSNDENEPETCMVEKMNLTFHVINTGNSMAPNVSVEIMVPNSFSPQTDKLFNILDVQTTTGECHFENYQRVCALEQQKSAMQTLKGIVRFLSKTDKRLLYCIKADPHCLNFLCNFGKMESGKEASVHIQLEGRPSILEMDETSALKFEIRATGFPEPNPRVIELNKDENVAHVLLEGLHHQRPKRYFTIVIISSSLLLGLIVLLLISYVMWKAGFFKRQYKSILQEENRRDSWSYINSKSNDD
AP-2 complex subunit beta (Homo sapiens), sequence (P63010 whole entry, looked up, the tested form may be a part, one chain of several): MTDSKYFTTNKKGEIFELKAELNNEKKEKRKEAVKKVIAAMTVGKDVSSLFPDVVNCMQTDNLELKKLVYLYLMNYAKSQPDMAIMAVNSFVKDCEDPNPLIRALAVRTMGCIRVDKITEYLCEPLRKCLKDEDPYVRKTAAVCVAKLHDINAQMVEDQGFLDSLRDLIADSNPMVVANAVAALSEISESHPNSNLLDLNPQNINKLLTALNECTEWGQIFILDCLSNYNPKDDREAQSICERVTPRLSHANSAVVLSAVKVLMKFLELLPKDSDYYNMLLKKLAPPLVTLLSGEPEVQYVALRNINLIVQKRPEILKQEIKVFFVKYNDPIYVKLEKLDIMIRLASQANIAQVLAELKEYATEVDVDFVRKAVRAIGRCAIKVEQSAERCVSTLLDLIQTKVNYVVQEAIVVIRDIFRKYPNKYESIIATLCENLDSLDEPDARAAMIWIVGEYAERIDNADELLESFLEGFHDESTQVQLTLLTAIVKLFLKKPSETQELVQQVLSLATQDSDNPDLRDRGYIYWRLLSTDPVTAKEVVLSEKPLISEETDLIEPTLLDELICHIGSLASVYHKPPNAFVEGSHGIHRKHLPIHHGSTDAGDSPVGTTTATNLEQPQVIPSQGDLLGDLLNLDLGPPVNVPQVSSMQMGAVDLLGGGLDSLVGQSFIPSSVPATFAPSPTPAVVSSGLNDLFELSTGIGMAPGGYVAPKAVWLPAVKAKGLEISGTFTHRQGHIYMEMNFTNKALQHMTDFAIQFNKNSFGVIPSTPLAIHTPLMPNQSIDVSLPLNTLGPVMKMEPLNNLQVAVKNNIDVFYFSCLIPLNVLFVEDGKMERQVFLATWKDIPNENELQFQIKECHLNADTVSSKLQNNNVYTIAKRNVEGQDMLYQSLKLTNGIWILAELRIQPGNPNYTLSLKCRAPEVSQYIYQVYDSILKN

Take `CC1(C)O[C@@H]2C[C@H]3[C@@H]4C[C@H](F)C5=CC(=O)C=C[C@]5(C)[C@@]4(F)[C@@H](O)C[C@]3(C)[C@]2(C(=O)CO)O1`: the percent of DMSO control GFP in [1] was 102% (inactive). Further, the GFP response vs DMSO in [2] and in assay [4] was 102% (inactive) throughout. Besides, in assay [3], the percent response of DMSO control was 105% (inactive). For the same molecule, the GFP response, % of DMSO in [5] is 111% (inactive). The molecule further came in with a double positive events in assay [6] of 57.8%. Further, the vesicle binding response in assay [6] was 113% (inactive). The figures for the inhibition in assay [7], in assay [11] and in assay [15] were -5.11% (inactive), -10.8% (inactive) and 19% (inactive), respectively. For the same molecule, the superoxide response (% of plate) in [8] is 103% (inactive). Moreover, the aptamer binding inhibition in assay [9] was 1% (inactive). Also, the figures for the response in [10] and in [12] were 6.68% (inactive) and 0.85% (inactive), respectively. Besides, the binding (% of control) in assay [13] was 104% (inactive). In addition, in assay [14], the efflux inhibition (fraction of control) is -0.025 (inactive). In addition, in [16], the differentiation response is -8.96% (inactive).

Regarding `Cc1cc(OCC(=O)C(C)(C)C)c2c(C)c(C)c(=O)oc2c1`, in [1], the percent of DMSO control GFP was 102% (inactive). Moreover, the GFP response vs DMSO was 103% (inactive) in [2] and 118% (inactive) in assay [4]. Besides, the percent response of DMSO control in assay [3] was 94.8% (inactive). In addition, in [5], the GFP response, % of DMSO is 98.8% (inactive). The molecule also registered a double positive events in assay [6] of 60.4%. The vesicle binding response in [6] is 213% (inactive). Further, the results for the inhibition in assay [7], in assay [11] and in assay [15] were 2.3% (inactive), 27.4% (inactive) and 3% (inactive), respectively. Also, the superoxide response (% of plate) in [8] was 102% (inactive). In addition, the aptamer binding inhibition in [9] was 7% (inactive). Moreover, the response in assay [10] was -4.14% (inactive); in assay [12] it was -7.2% (inactive). Besides, the binding (% of control) in assay [13] was 101% (inactive). The efflux inhibition (fraction of control) in assay [14] was 0.26 (inactive). For the same molecule, the differentiation response in assay [16] is 4% (inactive).

`Cc1ccc2c(c1)C(C)(C)[C@]1(C)NC(=O)CCN21`: in assay [1], the percent of DMSO control GFP was 94.2% (inactive). For the same molecule, the GFP response vs DMSO in [2] was 109% (inactive); in [4], 115% (inactive). Also, the percent response of DMSO control in assay [3] was 92% (inactive). Further, in assay [5], the GFP response, % of DMSO is 105% (inactive). Moreover, the double positive events in assay [6] was 65.2%. Besides, in assay [6], the vesicle binding response was 212% (inactive). Further, the results for the inhibition in assay [7], in assay [11] and in [15] were -25% (inactive), -1% (inactive) and 9% (inactive), respectively. For the same molecule, in assay [8], the superoxide response (% of plate) was 99.4% (inactive). Moreover, the aptamer binding inhibition in assay [9] is 7% (inactive). Moreover, the results for the response in [10] and in assay [12] were 29.6% (inactive) and -1.48% (inactive), respectively. In addition, the binding (% of control) in [13] was 98% (inactive). Further, the efflux inhibition (fraction of control) in [14] was -0.28 (inactive). Moreover, the differentiation response in assay [16] was 2.4% (inactive).

Take `C[C@]12CCC3C(CC=C4C[C@@H](O)CC[C@@]43C)C1CCC2[C@]1(C)CCC(=O)O1` (stereo partly drawn): the percent of DMSO control GFP in [1] was 102% (inactive). The GFP response vs DMSO in [2] was 97.4% (inactive); in assay [4] it was 84.6% (inactive). Besides, the percent response of DMSO control in assay [3] was 109% (inactive). In addition, in assay [5], the GFP response, % of DMSO was 95.7% (inactive). The double positive events in assay [6] came out at 57%. Moreover, the vesicle binding response in [6] is 164% (inactive). The values for the inhibition in assay [7], in assay [11] and in assay [15] were 0.94% (inactive), -4.51% (inactive) and 9% (inactive), respectively. In addition, in [8], the superoxide response (% of plate) is 100% (inactive). Further, the aptamer binding inhibition in [9] was 4% (inactive). The response was 1.67% (inactive) in [10] and -0.48% (inactive) in assay [12]. Also, the binding (% of control) in assay [13] was 103% (inactive). Also, in assay [14], the efflux inhibition (fraction of control) is 0.48 (active). The differentiation response in [16] was -15.2% (inactive).
